{"source": "the supplement of paper PMC8975748", "note": "Counter-ions that a name gives are not always drawn."}
{"test_system": "Saccharomyces cerevisiae BY4741 SeMeCo community", "experiment": "z-score of subpopulation abundance vs DMSO median, subpopulation auxotrophic for HLM; higher = larger share of this subpopulation than in DMSO controls", "settings": "10 µM; 24 h; SM minimal medium; subpopulation (auxotrophy): HLM", "summary_of_the_method": "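Four plasmids, each restoring a single auxotrophy and encoding a distinct fluorescent protein, were carried by a Saccharomyces cerevisiae BY4741 community. After overnight growth to OD600 1.0 and dilution to 0.3, 70 µl per well was grown for 24 h in minimal SM medium on 384-well plates acoustically predosed with library drugs at 10 µM final. Following paraformaldehyde fixation, automated confocal microscopy was used, with single-auxotroph fluorescent strains defining thresholds and autofluorescence correction. Subpopulation abundance was then scored as a z-score against the vehicle-well median.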"}
{"smiles": "O=C(Cn1cnnn1)N[C@@H]1C(=O)N2C(C(=O)O)=C(CSc3nncs3)CS[C@H]12", "note": "[Ceftezole]", "z-score of subpopulation abundance": -0.2}
{"smiles": "O=C(NCCN1CCOCC1)c1ccc(Cl)cc1", "z-score of subpopulation abundance": -0.28}
{"smiles": "C=C[C@]1(C)C[C@@H](OC(=O)CSC(C)(C)CNC(=O)[C@H](N)C(C)C)[C@]2(C)[C@H](C)CC[C@]3(CCC(=O)[C@H]32)[C@@H](C)[C@@H]1O", "note": "[Valnemulin HCl]", "z-score of subpopulation abundance": 0.18}
{"smiles": "CN1CCN(CCCN2c3ccccc3Sc3ccc(C(F)(F)F)cc32)CC1", "note": "[Trifluoperazine 2HCl]", "z-score of subpopulation abundance": -0.79}
{"smiles": "CCCCCCCCN=c1ccn(CCCCCCCCCCn2ccc(=NCCCCCCCC)cc2)cc1", "note": "[Octenidine Dihydrochloride]", "z-score of subpopulation abundance": 27.7}
{"smiles": "CC1(C)S[C@@H]2[C@H](NC(=O)Cc3ccccc3)C(=O)N2[C@H]1C(=O)O", "note": "[Penicillin G Sodium]", "z-score of subpopulation abundance": -0.09}
{"smiles": "CC(C)[C@H]1CC[C@H](C(=O)N[C@H](Cc2ccccc2)C(=O)O)CC1", "note": "[Nateglinide]", "z-score of subpopulation abundance": 0.89}
{"smiles": "Nc1ccc(S(=O)(=O)NC(=O)c2ccccc2)cc1", "note": "[Sulfabenzamide]", "z-score of subpopulation abundance": 0.11}
{"smiles": "COc1ccc(C(=O)NCc2ccc(OCCN(C)C)cc2)cc1OC", "note": "[Itopride hydrochloride]", "z-score of subpopulation abundance": 0.04}
{"smiles": "COc1ccc(-c2nc3cc(C4=NNC(=O)CC4C)ccc3[nH]2)cc1", "note": "(centres undefined) [Pimobendan]", "z-score of subpopulation abundance": 0.33}
{"smiles": "CC(C)N1CCN(c2ccc(OCC3COC(Cn4cncn4)(c4ccc(Cl)cc4Cl)O3)cc2)CC1", "note": "(centres undefined) [Terconazole]", "z-score of subpopulation abundance": -0.59}
{"smiles": "COc1cc([C@@H]2c3cc4c(cc3[C@@H](O[C@@H]3O[C@@H]5CO[C@@H](c6cccs6)O[C@H]5[C@H](O)[C@H]3O)[C@H]3COC(=O)[C@H]23)OCO4)cc(OC)c1O", "note": "[Teniposide]", "z-score of subpopulation abundance": 1}
{"smiles": "COc1ccc2c(c1)c(CC(=O)O)c(C)n2C(=O)c1ccc(Cl)cc1", "note": "[Indomethacin]", "z-score of subpopulation abundance": -1.07}
{"smiles": "N[C@@H](CCC(=O)O)C(=O)O", "note": "[(S)-Glutamic acid]", "z-score of subpopulation abundance": 0.07}
{"smiles": "CC1(C)S[C@@H]2[C@H](NC(=O)Cc3ccccc3)C(=O)N2[C@H]1C(=O)O", "note": "[Benzylpenicillin potassium]", "z-score of subpopulation abundance": 0.2}
{"smiles": "NC(=O)c1cnccn1", "note": "[Pyrazinamide]", "z-score of subpopulation abundance": -0.57}
{"smiles": "Cc1nnc(NS(=O)(=O)c2ccc(N)cc2)s1", "note": "[Sulfamethizole]", "z-score of subpopulation abundance": -0.87}
{"smiles": "CCC[C@@H]1C[C@@H](C(=O)N[C@@H]([C@H]2O[C@H](SC)[C@H](OP(=O)(O)O)[C@@H](O)[C@H]2O)[C@H](C)Cl)N(C)C1", "note": "[Clindamycin Phosphate]", "z-score of subpopulation abundance": -0.65}
{"smiles": "CN[C@@H]1[C@H](O[C@H]2[C@H](O[C@H]3[C@H](O)[C@@H](O)[C@H](N=C(N)N)[C@@H](O)[C@@H]3N=C(N)N)O[C@@H](C)[C@]2(O)C=O)O[C@@H](CO)[C@H](O)[C@H]1O", "note": "[Streptomycin sulfate]", "z-score of subpopulation abundance": -0.57}
{"smiles": "O=c1[nH]cnc2c1ncn2[C@@H]1O[C@H](CO)[C@@H](O)[C@H]1O", "note": "[Isoprinosine]", "z-score of subpopulation abundance": -0.33}
{"smiles": "C=C1c2cccc(O)c2C(O)=C2C(=O)[C@]3(O)C(O)=C(C(N)=O)C(=O)[C@@H](N(C)C)[C@@H]3[C@@H](O)[C@H]12", "note": "[Methacycline HCl]", "z-score of subpopulation abundance": 0.92}
{"smiles": "COC(=O)C1=C(C)NC(C)=C(C(=O)OC)C1c1ccccc1[N+](=O)[O-]", "note": "[Nifedipine]", "z-score of subpopulation abundance": 0.5}
{"smiles": "Nc1ccc(S(=O)(=O)c2ccc(N)cc2)cc1", "note": "[Dapson]", "z-score of subpopulation abundance": -0.14}
{"smiles": "NC(CO)(CO)CO", "note": "[Trometamol]", "z-score of subpopulation abundance": -0.69}
{"smiles": "C[C@]1(COc2ccc(N3CCC(Oc4ccc(OC(F)(F)F)cc4)CC3)cc2)Cn2cc([N+](=O)[O-])nc2O1", "note": "[Delamanid]", "z-score of subpopulation abundance": 0.05}
{"smiles": "Nc1nc(=O)[nH]cc1F", "note": "[Flucytosine]", "z-score of subpopulation abundance": 35.5}
{"smiles": "CO[C@@H]1[C@@H](O[C@@H]2O[C@H](C)[C@@H](O[C@H]3C[C@@](C)(O)[C@@H](O)[C@H](C)O3)[C@H](N(C)C)[C@H]2O)[C@@H](CC=O)C[C@@H](C)[C@@H](O[C@H]2CC[C@H](N(C)C)[C@@H](C)O2)/C=C/C=C/C[C@@H](C)OC(=O)C[C@H]1OC(C)=O", "note": "[Acetylspiramycin (ASPM)]", "z-score of subpopulation abundance": 0.23}
{"smiles": "C[C@]12CC[C@@H]3c4ccc(OS(=O)(=O)O)cc4CC[C@H]3[C@@H]1CCC2=O", "note": "[Estropipate]", "z-score of subpopulation abundance": -0.64}
{"smiles": "COc1ccnc(C[S+]([O-])c2nc3cc(-n4cccc4)ccc3[nH]2)c1C", "note": "(centres undefined) [Ilaprazole sodium]", "z-score of subpopulation abundance": 3.01}
{"smiles": "CN1C[C@@H]2C[C@H]1CN2c1cc2c(cc1F)c(=O)c(C(=O)O)cn2C1CC1", "note": "[Danofloxacin Mesylate]", "z-score of subpopulation abundance": -0.5}
{"smiles": "c1ccc(-c2ccc(C(c3ccccc3)n3ccnc3)cc2)cc1", "note": "(centres undefined) [Bifonazole]", "z-score of subpopulation abundance": 2.32}
{"smiles": "CO/N=C(\\C(=O)N[C@@H]1C(=O)N2C(C(=O)O)=CCS[C@H]12)c1csc(N)n1", "note": "[Ceftizoxime]", "z-score of subpopulation abundance": -0.37}
{"smiles": "CN(C)[C@@H]1C(=O)C(C(N)=O)=C(O)[C@@]2(O)C(=O)C3=C(O)c4c(O)ccc(Cl)c4[C@@H](O)[C@H]3C[C@@H]12", "note": "[Demeclocycline HCl]", "z-score of subpopulation abundance": -0.17}
{"smiles": "C#C[C@]1(O)CC[C@H]2[C@@H]3CCC4=Cc5oncc5C[C@]4(C)[C@H]3CC[C@@]21C", "note": "[Danazol]", "z-score of subpopulation abundance": -0.39}
{"smiles": "Nc1c(Br)cc(Br)cc1CN[C@H]1CC[C@H](O)CC1", "note": "[Ambroxol HCl]", "z-score of subpopulation abundance": -0.5}
{"smiles": "CCOC(=O)c1ccc(N)cc1", "note": "[Benzocaine]", "z-score of subpopulation abundance": -0.02}
{"smiles": "O=C1c2c(O)ccc(O)c2C(=O)c2c(NCCNCCO)ccc(NCCNCCO)c21", "note": "[Mitoxantrone 2HCl]", "z-score of subpopulation abundance": -2.5}
{"smiles": "c1ccc2[nH]c(-c3cscn3)nc2c1", "note": "[Thiabendazole]", "z-score of subpopulation abundance": -0.38}
{"smiles": "C[C@@H](O)[C@H]1C(=O)N2C(C(=O)[O-])=C(SC3Cn4cnc[n+]4C3)[C@H](C)[C@H]12", "note": "(some centres undefined) [Biapenem]", "z-score of subpopulation abundance": -0.52}
